High-throughput results: PubChem, National Center for Advancing Translational Sciences (NCATS)
MCF10A rereplic: DNA re-replication induction in MCF 10a cells | MCF 10A DNA re-replication, Hoechst nuclear intensity, 48 h | Potency, µM (top dose mostly 46.1 µM), without a hit: at the highest dose activity, positive = re-replication, most hits filed as activators | hit rate 2.9% among 350,000 | AID 624296; further: % of control where 0% means no effect; nearly all actives have a fitted effect of over 50% in size
KB-V1 cytotox: KB-V1 MDR subline cytotoxicity; KB-V1 MDR cells viability, CellTiter-Glo, 72 h; Potency, µM (top dose mostly 46.1 µM), most hits filed as cytotoxic; hit rate 3.4% among 400,000; AID 1347076; further: on the % scale 0 is the no-effect control and ±100 the full control effect; nearly all actives have a fitted effect of over 60% in size
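KB-V1 MDR subline cells in DMEM (phenol-red free, 10% FBS) exposed to compounds in qHTS concentration series for 72 h at 37 degrees C. Viability read by CellTiter-Glo luminescence; concentration-effect curves fitted after normalization and correction.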
ALOX12 inh: blocks human arachidonate 12S-lipoxygenase. Potency, µM (highest dose often 108 µM), for the others: at the highest dose activity change, negative = inhibition, actives largely listed as inhibitors. purified 12hLO, xylenol orange hydroperoxide absorbance. P18054. AID 1671190. hit rate 1.1% among 580,000; further: on the % scale 0 is the no-effect control and ±100 the full control effect
Target sequence (P18054 whole entry, looked up): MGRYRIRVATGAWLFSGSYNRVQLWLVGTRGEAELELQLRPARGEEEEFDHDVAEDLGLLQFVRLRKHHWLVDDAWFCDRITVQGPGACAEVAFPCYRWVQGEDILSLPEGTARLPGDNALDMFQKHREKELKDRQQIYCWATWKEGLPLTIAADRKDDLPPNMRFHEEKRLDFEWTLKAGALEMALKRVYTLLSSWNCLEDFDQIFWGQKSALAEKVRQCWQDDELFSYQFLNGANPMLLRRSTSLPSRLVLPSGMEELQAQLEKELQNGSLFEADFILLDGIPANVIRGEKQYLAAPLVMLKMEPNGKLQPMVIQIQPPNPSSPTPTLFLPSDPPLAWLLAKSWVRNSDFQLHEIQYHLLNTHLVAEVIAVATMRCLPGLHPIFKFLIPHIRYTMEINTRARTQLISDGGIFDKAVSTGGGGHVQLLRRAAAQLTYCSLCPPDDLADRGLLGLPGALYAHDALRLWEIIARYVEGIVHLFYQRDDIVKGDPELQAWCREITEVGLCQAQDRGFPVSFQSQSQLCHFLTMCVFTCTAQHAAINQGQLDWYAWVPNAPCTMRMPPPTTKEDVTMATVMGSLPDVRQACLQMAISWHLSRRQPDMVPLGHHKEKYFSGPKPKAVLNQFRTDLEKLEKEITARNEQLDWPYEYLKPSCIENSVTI
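Hydroperoxide product was detected by ferrous iron/xylenol orange as the 573 to 405 nm absorbance ratio. Arachidonic acid at 40 uM (final) was turned over for 30 min at room temperature by 150 nM human 12hLO, pH 7.0 Hepes buffer, after 15 min compound preincubation.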
KB-3-1 cytotox: kills parental KB-3-1 adenocarcinoma cells; KB-3-1 viability, CellTiter-Glo ATP luminescence, 72 h; AID 1347075; hit rate 1.4% among 400,000; Potency, µM (doses to about 46.1 µM), hits mostly cytotoxic; further: on the % scale 0 is the no-effect control and ±100 the full control effect; nearly all actives have a fitted effect of over 60% in size
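KB-3-1 cells, DMEM (no phenol red) + 10% FBS; compound by pin transfer, 72 h, 37 °C. Readout: CellTiter-Glo luminescence after 10 min. Data normalized, curve-fitted.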
PINK1 modulator: modulators of PINK1 expression | Potency, µM (top dose mostly 76.6 µM), without a hit: top-dose activation (PINK1 increase), hits mostly activators | hit rate 0.2% among 410,000 | PINK1 immunofluorescence, high-content cytometry, 24 h; active means well fitted activation curve with a large enough effect; inconclusive means small, poorly fitted or top-dose-only effect; cell line not stated here; further: % of control where 0% means no effect; nearly all actives have a fitted effect of over 65% in size
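PINK1 protein level read as immunofluorescence by microplate cytometer in a fixed, stained stable cell line after 24 h exposure to five compound concentrations, with CCCP as control.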
SW480 rereplic: inducers of DNA re-replication in SW480 colon cancer cells; SW480 DNA re-replication, Hoechst DNA content imaging, 48 h; Potency, µM (top dose mostly 46.1 µM), for the others: at the top dose re-replication activation, hits mostly activators; AID 624297; hit rate 1.8% among 340,000; further: % of control where 0% means no effect; nearly all actives have a fitted effect of over 55% in size
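Image-based read-out: total Hoechst fluorescence of nuclei (405 nm excitation, 500-530 nm emission), with hits raising the fraction of high-intensity nuclei. SW480 colon cells incubated 48 hr with compounds at 37 C.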
The depositor's hits bear a star; i = inactive; ? = inconclusive; . = no result given; ! = a repeat was not active; [ ] = another dose, or the depositor's remark. Sampled rows, rich in hits. Any-hit rate of the full collection: about 5.8%. Unless noted, the call rests on the fitted dose curve; in most records, active means well fitted curve in the direction sought with a large enough effect; inconclusive means small, poorly fitted or top-dose-only effect, or another doubt; inactive means no such curve, though single readings can be large; an effect the other way counts as inactive or inconclusive. Potency means the concentration at half of the fitted maximal effect.

SMILES	MCF10A rereplic	KB-V1 cytotox	ALOX12 inh	KB-3-1 cytotox	PINK1 modulator	SW480 rereplic
Cc1cc(SCC(=O)c2ccc3c(c2)OCCO3)nc2ccccc12	.	.	16µM*	.	.	.
O=C(O)COc1ccc(/C=C2\SC(=Nc3ccccc3)N(c3ccccc3)C2=O)cc1	16%	i	-26%	i	0%	2%
Cc1cc(C)nc(N2CCCC(C(=O)NC(C)CCc3ccco3)C2)n1 (stereo unspecified)	5%	10µM*	1%	i	0%[38.3 µM]	0%
CCCOc1ccc2oc(=O)c3c(c2c1)CCCN3C(=O)CN1CCCC(C(=O)OCC)C1 (stereo unspecified)	10%	12µM*	0%	i	-1%	3%
Cc1cccc(CNc2ncnc3ccc(-c4ccoc4)cc23)c1	2.6µM*	i	?	i	-1%	8%
O=C(Oc1cccc2cccnc12)c1ccco1	?	?	493%	?	-1%	?
CO/C([O-])=N/c1c[n+](-c2ccc(Cl)cc2)no1	2%	i	25µM*	i	-4%	0%
Cc1ccc(CN2CCc3c(cc(C(=O)N4CCCN(C)CC4)n3C)C2)cc1	.	.	36%	.	.	.
COc1ccc(Nc2nc3ccccc3nc2NS(=O)(=O)c2ccc(Cl)cc2)c(OC)c1	.	.	-16%	.	.	.
COCCn1cc(C(=O)NCCc2ccc(S(N)(=O)=O)cc2)ccc1=O	.	.	8%	.	.	.
O=C(O)c1ccc2c(=O)n(-c3ccccc3F)c(=S)[nH]c2c1	-1%	i	?	i	2%	-4%
O=C(NCC1CCCO1)c1cc2n(n1)C(C(F)(F)F)CC(c1ccc(Br)cc1)N2 (stereo unspecified)	8%	8.2µM*	-23%	i	-16%[38.3 µM]	0%
N#CCCn1cc(/C=N/NC(N)=S)c(-c2ccc(Br)cc2)n1	?	i	?	i	0%	?
Cc1ccc(N/N=C/c2ccc(N3CCOCC3)cc2)cc1C	?	i	8.9µM*	i	-2%	-1%
CNC(=O)Nc1cc(C)nn1C	-5%	i	2%	i	1%	23µM*
N#CCCn1nc(-c2ccccc2)cc1Nc1ccccc1NC(=O)C(F)(F)F	-2%	21µM*	-1%	i	3%	0%
S=c1[nH]nc(-c2ccc(Cl)cc2)n1/N=C/c1cccs1	-15%	i	0%	i	1%	9.2µM*
COc1cc(C(=O)/C=C/c2ccc(SC)cc2)ccc1O	.	.	40µM*	.	.	.
Cc1ccc(C(OCC(O)CNC(C)c2ccccc2)c2ccccc2)cc1 (stereo unspecified)	?	?	?	i	-2%	12%
NS(=O)(=O)c1ccc(N/N=C/c2cn(-c3ccccc3)nc2-c2ccccc2)c([N+](=O)[O-])c1	23%	?	?	?	-2%	-33%
Cc1cc(C)cc(NC(=S)Nc2ccccn2)c1	0%	?	6.3µM*	i	0%	11%
COCCn1c(C)cc(C(=O)COC(=O)c2n[nH]c3ccccc23)c1C	?	9.2µM*	-32%	i	-2%	2%
COc1ccc(/C=C2/CSC/C(=C/c3ccc(OC)c(OC)c3)C2=O)cc1OC	?	1.5µM*	-23%	4.6µM*	-1%	2.9µM*
CN(C)/C=C1\Oc2ccc3ccccc3c2C1=O	3%	?	5µM*	i	1%	3%
CCSc1nnc([C@H](Cc2ccccc2)NC(=O)OC(C)(C)C)o1	7%	16µM*	0%	i	15%[38.3 µM]	2%
SMILES	MCF10A rereplic	KB-V1 cytotox	ALOX12 inh	KB-3-1 cytotox	PINK1 modulator	SW480 rereplic
Cc1ccc(-c2csc3nnc(SCC(=O)Nc4cccc(C)n4)n23)cc1	3%	7.3µM*	-21%	i	0%	-2%
CCOc1ccccc1NC(=O)CCc1ncc(-c2ccc(C)cc2)o1	.	.	-11%	.	.	.
O=c1[nH]c(NCCO)c(N=Cc2ccccc2)c(=O)[nH]1	?	i	-3%	i	1%	2.3µM*
O=C(COc1ccccc1)Nc1ccc(S(=O)(=O)N2CCCC2)cc1	4%	i	13%	i	1%	-2%
Oc1ccccc1CN1CC(CNc2cccnc2)C2(C1)CN(c1ccccc1)C2 (stereo unspecified)	.	.	8%[176 µM]	.	.	.
N#CCCn1cc(/C=N/O)c(-c2ccc(Cl)cc2)n1	10%	i	?	i	2%[38.3 µM]	2%
COC(=O)NCc1ccc2c(c1)OCO2	0%	i	0%	i	-1%	-20%
O=C(Nc1c(C(=O)NCc2ccco2)cnn1-c1ccccc1)c1cccc(F)c1	0%	9.2µM*	?	i	-2%	-2%
Cn1nccc1NS(=O)(=O)c1ccc(NC(=O)C(F)(F)F)cc1	5%	i	131%	i	0%	2.9µM*
CC(C)C(=O)Nc1ccc(NC(=O)CC(C)(C(=O)O)c2ccccc2)cc1 (stereo unspecified)	.	.	-5%	.	.	.
Cc1cc(=O)oc2cc(OCC(=O)N(C)CCOc3ccc(Br)cc3)ccc12	.	.	-10%	.	.	.
CCOc1cc(/C=C2\CCn3c2nc2cc(Cl)ccc2c3=O)ccc1O	13µM*	i	-14%	i	5%	10µM*
Cc1ccc(-c2cc(C(=O)N/N=C/C(Br)=C/c3ccccc3)n[nH]2)o1	13µM*	?	-10%	i	-4%	15µM*
CCC(C)c1ccc(NC(=O)C2CC3CCC2C3)cc1 (stereo unspecified)	7.3µM*	i	-8%	i	29%	?
CCOc1cc(C(=O)N(C)Cc2cc3cc(OC)ccc3[nH]c2=O)cc(OCC)c1OCC	0%	i	2µM*!	i	0%	15%
Cc1ccc(NC(=O)c2ccc(N3CCOCC3)c([N+](=O)[O-])c2)cc1S(=O)(=O)N1CCOCC1	1%	?	2%	21µM*	0%	-10%
CC(OC(=O)c1cccc(S(=O)(=O)N2CCCCC2)c1)C(=O)N1CCCc2ccccc21 (stereo unspecified)	.	.	-4%	.	.	.
CCc1cc(C(=O)O)cs1	.	.	-17%	.	.	.
COc1ccc(C2=C(C)C(=O)N(Cc3ccc(C(=O)Nc4ccc(F)cc4C)cc3)S2(=O)=O)cc1	.	i	-25%	4.6µM*	9%	.
CN(Cc1c(C(=O)N/N=C/c2cccc(O)c2)nnn1-c1nonc1N)C1CCCCC1	-1%	?	4%	i	4%	6%
Cc1ccccc1C(=O)NC1CCCCC1	.	.	-67%	.	.	.
Cc1sc2c(c1C)CN(C(C)C)CN2C(=O)c1ccccc1	.	.	6.3µM*	.	.	.
